About 83,000 compounds went through this panel and 20% of them were active in at least one assay; those are over-represented in the sample as a whole.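 Interpretation: 100, growth as untreated; towards 0, rising growth inhibition; 0, no net growth; 0 to -100, cell death. Compounds scoring below 10 were considered active.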 Unmarked numbers belong to inactive results. Activity calls are given as the source filed them.

13 molecules from PubChem BioAssay (NCI) can be followed below.

The subject of this experiment is UACC-62 melanoma. In words: NCI-60 one-dose screen, 48 h (100 = growth as untreated, 0 = no growth, -100 = all killed). Conditions: 10 µM unless noted.
Regarding `O=C1NC(=O)c2c1c1c3cc(Br)ccc3[nH]c1c1oc3ccc(F)cc3c21`, the growth is 0.264% (active).

With `O=C1NC(=O)/C(=C/c2ccccc2OCc2cc3ccccc3nc2Cl)S1`, the growth was 52%.

As to `Cc1ccc(NCC(=O)Cn2cc(COc3ccc(C=Nc4cnc5ccccc5c4)cc3)nn2)cc1`, the growth was 97.8%.

On to `C/C(=N\N=C1/C(=O)Nc2ccc(Cl)cc21)c1ccc2c(c1)Nc1ccccc1S2`, for which the growth is 13.5%.

On to `CCN(CC)c1ccnc(CNCCSC(c2ccccc2)(c2ccccc2)c2ccc(C)cc2)c1`, for which the growth was -96.2% (active).

For the molecule `COc1ccc(C(=O)/C=C/c2ccc(OCc3ccc(F)cc3)c(OC)c2)cc1OC`, the growth was 18.8%.

Turning to `COc1cc(OC)c2c3nc4cc(C)c(C)cc4nc3n(CCN(C)C)c2c1`, the growth was 99.1%.

For `N=C1N=C(SCc2nc3ccccc3[nH]2)NC(=O)/C1=C/c1ccc(Cl)cc1`, the growth was 90.3%.

Consider `O=C(Cn1nc(-c2ccccc2)ccc1=O)N/N=C/c1ccc(N2CCOCC2)cc1`, for which the growth is 83.7%.

Take `O=C(N=Nc1c(O)[nH]c2ccc([N+](=O)[O-])cc12)c1ccc2nc(-c3ccccc3)[nH]c2c1`: the growth was 75.5%.

On to `C/C(=N\N=C\c1cc([N+](=O)[O-])ccc1Cl)c1ccc2c(c1)Nc1ccccc1S2`, for which the growth was 69.6%.

On to `C=C1CCC2C3(C)COC(c4ccc(F)cc4)OC3CCC2(C)C1C/C=C1/C(=O)OCC1O` (stereo not drawn), for which the growth was -8.34% (active).

On to `CCCSc1nc(NCCc2c[nH]c3ccccc23)c(C#N)c(-c2ccc(OC)cc2)n1`, for which the growth was 71.7%.
